Common to all, as to assay: NCI-60 one-dose screen, 48 h (100 = growth as untreated, 0 = no growth, -100 = all killed)
Details in all cases: 10 µM unless noted

Assay [1] relates to BT-549 breast.
For assay [2], the system named is MDA-MB-435 melanoma.
Assay [3] concerns SW-620 colon.
For assay [4], the system named is MCF7 breast.
The test system of assay [5] is HCT-116 colon.
Assay [6] deals with HCC-2998 colon.
Assay [7] concerns KM12 colon.
The subject of assay [8] is T-47D breast.

SMILES strings stand for the structures. Where “and” joins values, the source holds several entries; their conditions need not be identical. Identical values can stand only once. About 83,000 compounds went through this panel and 20% of them were active in at least one assay; those are over-represented in the sample as a whole.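 Results are percent growth after 48 hours of single-concentration exposure. 100 means growth as in untreated cells, lower positive values show inhibition; negative values down to -100 show cell death.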 Calls of active or inactive are those of the source. Rule for the calls: active = growth percent below 10; inactive = the rest.

`CCCCCCCCCCCCCCCCOc1ccc(C)cc1`: the growth in assay [1] was 112% (inactive); in assay [2], 111% (inactive); in assay [3] it was 101% (inactive); in assay [4], 102% (inactive); in assay [5], 108% (inactive); in assay [6], 105% (inactive). In addition, the growth in assay [7] was 108% (inactive).

Regarding `Cn1c(=O)c2[nH]c(CCCCCCCCc3nc4ccccc4[nH]3)nc2n(C)c1=O`, the growth is 46.1% (inactive) and 54.1% (inactive) in assay [1]; 37% (inactive) and 52.2% (inactive) in assay [2]; 91.7% (inactive) and 91.2% (inactive) in assay [3]; 45.2% (inactive) and 50.7% (inactive) in assay [4]; 40.9% (inactive) and 56% (inactive) in assay [5]; 59.2% (inactive) and 86.5% (inactive) in assay [6]. For the same compound, the growth in assay [7] is 83.6% (inactive) and 91.1% (inactive).

Turning to `c1ccc(N(c2ccccc2)c2ccccc2)cc1`, the growth in assay [1] is 106% (inactive); in assay [2], 104% (inactive); in assay [3] it was 103% (inactive); in assay [4] it was 117% (inactive); in assay [5] it was 99.6% (inactive); in assay [6] it was 111% (inactive). For the same compound, the growth in assay [7] was 105% (inactive).

Regarding `O=CC(O)C(O)C(O)CO` (stereo not drawn), the growth in assay [8] was 109% (inactive) and 96.5% (inactive); in assay [1], 104% (inactive); in assay [2] it was 112% (inactive) and 109% (inactive); in assay [4] it was 97.5% (inactive) and 94.6% (inactive); in assay [5] it was 112% (inactive) and 102% (inactive); in assay [7], 103% (inactive) and 102% (inactive).

As for `O=C(O)CSCc1nc2ccccc2[nH]1`, the growth was 108% (inactive) in assay [1]; 115% (inactive) in assay [2]; 103% (inactive) in assay [3]; 96.4% (inactive) in assay [4]; 107% (inactive) in assay [5]; 103% (inactive) in assay [6]. Moreover, the growth in assay [7] is 111% (inactive).

As to `O=C(Cc1cccc2ccccc12)N/N=C/c1ccc2c(c1)CCC2`, the growth is 92.5% (inactive) in assay [1]; 7.56% (active) in assay [2]; 54.8% (inactive) in assay [3]; 80.5% (inactive) in assay [4]; 66.4% (inactive) in assay [5]; 81.9% (inactive) in assay [6]. The growth in assay [7] is 54.3% (inactive).

Regarding `CCN(CC)C(=O)c1cccnc1`, the growth was 98.5% (inactive) in assay [1]; 97.9% (inactive) in assay [2]; 106% (inactive) in assay [3]; 108% (inactive) in assay [4]; 105% (inactive) in assay [5]; 109% (inactive) in assay [6]. Also, the growth in assay [7] was 104% (inactive).

As for `COc1ccc(/C(C#N)=C/c2ccccn2)cc1`, the growth in assay [1] was 103% (inactive); in assay [2], 97% (inactive) and 106% (inactive); in assay [3], 112% (inactive) and 130% (inactive); in assay [4] it was 104% (inactive) and 102% (inactive); in assay [5], 96.3% (inactive) and 104% (inactive); in assay [6] it was 97.7% (inactive) and 103% (inactive). Besides, the growth in assay [7] is 101% (inactive) and 102% (inactive).

Regarding `Cc1cc(N=Nc2ccc(C)c(N=Nc3cc(C)c(N)cc3N)c2)c(N)cc1N`, the growth in assay [1] was 94.2% (inactive); in assay [2], 100% (inactive) and 12% (inactive); in assay [3], 94.8% (inactive) and 48.4% (inactive); in assay [4] it was 66.9% (inactive) and 19.4% (inactive); in assay [5] it was 84.3% (inactive) and 58.3% (inactive); in assay [6], 105% (inactive) and 91% (inactive). For the same compound, the growth in assay [7] was 90.6% (inactive) and 39.6% (inactive).

In the case of `CC1(c2ccc3ccccc3c2)CCC(=O)O1` (stereo not drawn), the growth was 104% (inactive) in assay [1]; 106% (inactive) in assay [2]; 108% (inactive) in assay [3]; 106% (inactive) in assay [4]; 111% (inactive) in assay [5]; 109% (inactive) in assay [6]. For the same compound, the growth in assay [7] is 106% (inactive).

As for `NC(=S)Nc1[nH]c(=S)nc2c1SC1=N/C(=C\c3ccco3)C(=O)N12`, the growth in assay [4] was 20.2% [100 µM] (inactive) and 4.03% [100 µM] (active).

Consider `CNC(=O)c1cccnc1`, for which the growth in assay [1] was 101% (inactive); in assay [2], 105% (inactive); in assay [4], 105% (inactive); in assay [5], 103% (inactive); in assay [7] it was 110% (inactive).

As for `Nc1nc2ncc(CNc3ccc(C(=O)N[C@@H](CCc4nn[nH]n4)C(=O)O)cc3)nc2c(=O)[nH]1`, the growth in assay [1] is 88.7% (inactive) and 107% (inactive); in assay [2], 101% (inactive) and 110% (inactive); in assay [3] it was 98.5% (inactive) and 104% (inactive); in assay [4], 94.2% (inactive) and 93.7% (inactive); in assay [6] it was 99.2% (inactive) and 104% (inactive); in assay [7], 94.5% (inactive) and 103% (inactive).

In the case of `Nc1ncnc2c1ncn2C1CC(O)C(CO)O1` (stereo not drawn), the growth in assay [2] is 105% (inactive) and 107% (inactive); in assay [3], 115% (inactive) and 105% (inactive); in assay [4], 96.1% (inactive) and 97.1% (inactive); in assay [5], 103% (inactive) and 100% (inactive); in assay [7] it was 114% (inactive) and 107% (inactive).

In the case of `COc1ccc(/C=c2\[nH]c3nc(=O)c(N4CCOCC4)c(N)n3c2=O)cc1`, the growth in assay [4] was 56.5% [100 µM] (inactive) and 43.7% [100 µM] (inactive).

With `C[C@]12CC[C@@H]3c4ccc(OS(N)(=O)=O)cc4CC[C@H]3[C@@H]1CCC2=O`, the growth in assay [4] is 15.4% [100 µM] (inactive) and 44.8% [100 µM] (inactive).

Source of the values: PubChem BioAssay (NCI).
